From PubChem BioAssay
In the library only some 2.2% were active in any assay of this set; here they are far more common.
PLC-beta3 inh: PLC-beta3 (human) inhibition, primary screen. Q01970. Purified PLC-beta3, fluorogenic substrate, fluorescence. inhibition, % at 12.2 µM. hit rate 0.18% among 370,000; in the data active = inhibition above about 11%
GC-A act: GC-A (human) enzyme activation | HEK293 GC-A cells, cGMP TR-FRET, EC30 ANP; 0% at EC30 ANP, 100% saturating ANP | activation, % at 10 µM | hit rate 0.14% among 370,000; in the data active = activation above about 40%
Target sequence (P16066 whole entry, looked up): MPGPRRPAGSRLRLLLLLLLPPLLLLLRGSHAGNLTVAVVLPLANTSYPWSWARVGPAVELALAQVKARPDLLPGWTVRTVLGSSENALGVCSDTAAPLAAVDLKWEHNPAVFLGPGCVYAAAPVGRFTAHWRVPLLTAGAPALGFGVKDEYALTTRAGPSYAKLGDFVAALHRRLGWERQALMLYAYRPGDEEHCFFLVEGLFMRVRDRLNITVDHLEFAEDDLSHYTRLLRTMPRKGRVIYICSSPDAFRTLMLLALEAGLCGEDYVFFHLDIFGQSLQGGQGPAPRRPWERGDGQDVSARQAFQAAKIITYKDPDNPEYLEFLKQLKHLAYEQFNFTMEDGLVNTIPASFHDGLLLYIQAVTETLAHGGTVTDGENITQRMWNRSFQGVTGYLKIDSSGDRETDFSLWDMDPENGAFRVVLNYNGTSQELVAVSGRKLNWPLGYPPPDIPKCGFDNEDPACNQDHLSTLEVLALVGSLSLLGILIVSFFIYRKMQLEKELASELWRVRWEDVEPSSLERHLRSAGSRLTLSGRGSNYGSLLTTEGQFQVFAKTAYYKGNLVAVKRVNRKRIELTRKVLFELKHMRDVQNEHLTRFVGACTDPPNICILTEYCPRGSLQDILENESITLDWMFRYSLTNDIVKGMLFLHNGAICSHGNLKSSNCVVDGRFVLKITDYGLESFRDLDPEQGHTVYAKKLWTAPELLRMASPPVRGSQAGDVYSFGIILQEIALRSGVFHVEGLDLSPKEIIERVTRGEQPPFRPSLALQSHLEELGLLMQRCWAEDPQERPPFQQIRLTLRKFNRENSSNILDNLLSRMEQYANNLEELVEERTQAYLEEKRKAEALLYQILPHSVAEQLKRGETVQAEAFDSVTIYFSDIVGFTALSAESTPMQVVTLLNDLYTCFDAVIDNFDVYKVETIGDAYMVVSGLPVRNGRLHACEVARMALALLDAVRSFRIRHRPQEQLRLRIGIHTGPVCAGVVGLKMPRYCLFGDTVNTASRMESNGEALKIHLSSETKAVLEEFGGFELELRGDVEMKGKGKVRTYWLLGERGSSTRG
PfM18AAP inh: PfM18AAP enzyme inhibition | hit rate 1.2% among 290,000 | inhibition, % at 7.35 µM | recombinant PfM18AAP, H-Glu-NHMec fluorogenic cleavage;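 active = inhibition above the campaign mean inhibition over all tested compounds plus 3 SD, cut at about 28% in these data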
Rce1 inh: yeast Ras-converting enzyme inhibition | calls only | yeast membranes, quenched prenylated peptide cleavage fluorescence | hit rate 0.27% among 290,000;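 active = fall in fluorescence gain of 50% or more versus controls, with final raw signal at or below 3038400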
PLCg1 inh: inhibitors of human phospholipase C gamma1; inhibition, % at 12.2 µM; P19174; hit rate 0.84% among 370,000; purified PLC-gamma1, fluorogenic substrate, fluorescence; AID 720700
GC-B act: GC-B (human) receptor activation | activation, % at 10 µM | hit rate 0.11% among 370,000 | HEK293-GC-B cells, CNP EC30, cGMP TR-FRET; 0% at EC30 CNP, 100% saturating CNP | P20594 | AID 1920062;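 active = activation at 10 µM reaching about 35% in either raw or pattern-adjusted values, limit read from the data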
PLCg1 ctr: PLC-gamma1 inhibition, counter-screen for PLC-beta3 hits; shares compounds with PLCg1 inh; hit rate 3.1% among 3,300; inhibition, % at 12.3 µM; purified PLC-gamma1, fluorogenic substrate, fluorescence
PLCb3 confirm: confirmation of human PLC-beta3 inhibitors | shares compounds with PLCg1 inh | purified PLC-beta3, fluorogenic substrate fluorescence | inhibition, % at 12.3 µM | hit rate 1% among 3,300 | AID 743261; in the data active = inhibition above about 11%
Large screens that a line does not name were inactive (follow-up assays come after a bar, where shown). Cut-off read from the data, not from the text of the source, unless noted: active = inhibition above about 9.5%; inactive = the rest.

Cc1ccc(OCCOc2cccc(C=C3C(=O)NC(=O)NC3=O)c2)cc1	PLCg1 inh 11.3 | PLCg1 ctr inactive | PLCb3 confirm inactive
O=C1CC(=O)N(Cc2ccccc2)C(=O)N1	PLCg1 inh 16.1 (no result: PfM18AAP inh, Rce1 inh) | PLCg1 ctr inactive | PLCb3 confirm inactive
O=C(NCCN1CCC2(CC1)C(=O)NCN2c1ccccc1)c1ccc(OC(F)(F)F)cc1	none (no result: PfM18AAP inh, Rce1 inh)
O=c1[nH]c(=S)n(Cc2ccc(F)cc2)c(O)c1C=NCc1cccnc1	PLCg1 inh 10.9 | PLCg1 ctr inactive | PLCb3 confirm inactive
Cc1ccc(OC(=O)N(C)C[C@H]2OCc3cnnn3CCCC(=O)N([C@H](C)CO)C[C@H]2C)cc1	none (no result: PfM18AAP inh, Rce1 inh)
O=C(NCCN1CCC2(CC1)C(=O)NCN2c1ccccc1)C(c1ccccc1)c1ccccc1	none (no result: PfM18AAP inh, Rce1 inh)
Cc1cc(C)cc(OCCOc2cccc(C=C3C(=O)NC(=O)NC3=O)c2)c1	none
CC(C)C(=O)N1CCN(CCN=Cc2c(O)n(C)c(=O)n(C)c2=O)CC1	PLCg1 inh 11.0 | PLCg1 ctr inactive | PLCb3 confirm inactive
CN(C)CC1CSCCC1(O)c1ccccc1Cl (stereo unspecified)	PLCg1 inh 9.9 | PLCg1 ctr inactive | PLCb3 confirm inactive
COC(=O)C12OCC34C(CC5C(C)=C(O)C(=O)CC5(C)C3C(O)C1O)OC(=O)C(OC(=O)/C=C(\C)C(C)C)C24 (stereo unspecified)	PLCg1 inh 13.1 (no result: PfM18AAP inh, Rce1 inh) | PLCg1 ctr inactive | PLCb3 confirm inactive
CCC(NC(=O)OCc1ccccc1)P(=O)(Oc1ccccc1)Oc1ccccc1 (stereo unspecified)	none (no result: PfM18AAP inh, Rce1 inh)
CCC(C)C1NC(=O)C(NC(=O)C(CC(C)C)N(C)C(=O)C2CCCN2C(=O)C(C)O)C(C)OC(=O)C(Cc2ccc(OC)cc2)N(C)C(=O)C2CCCN2C(=O)C(CC(C)C)NC(=O)[C@H](C)C(=O)[C@H](C(C)C)OC(=O)CC1O (stereo partly specified)	PLCg1 inh 18.4 (no result: PfM18AAP inh, Rce1 inh) | PLCg1 ctr inactive | PLCb3 confirm inactive
C[C@]12CCC(=O)C=C1CC[C@@H]1C2CC[C@]2(C)C(=O)CCC12 (stereo partly specified)	PLCg1 inh 14 | PLCg1 ctr inactive | PLCb3 confirm inactive
CC(C)NC1(c2ccccc2)CCCCC1	none (no result: PfM18AAP inh, Rce1 inh)
Clc1cc(Cl)cc(CN2Cc3cc(Br)ccc3-n3nncc3C2)c1	none (no result: PfM18AAP inh, Rce1 inh)
CCC(=O)N1CCN(CCN=Cc2c(O)n(C)c(=O)n(C)c2=O)CC1	none
Clc1ccc(CNCCc2ccc3c(c2)OCO3)cc1	none
O=C(Cc1ccccc1)OCC(=O)c1ccccc1	none
CN1CC(C(=O)c2cccs2)C(c2ccc(Cl)cc2)C1 (stereo unspecified)	none
O=c1[nH]c(=O)n(Cc2ccco2)c(O)c1C=NCc1ccc2c(c1)OCO2	PLCg1 inh 9.7 | PLCg1 ctr inactive | PLCb3 confirm inactive
FC(F)(F)c1ccc(CNCCc2ccc3c(c2)OCO3)cc1	PLCg1 inh 10.9 | PLCg1 ctr inactive | PLCb3 confirm inactive
Cc1cccc2nc(-c3ccccc3)c(-c3ccc(CN4CCC(n5c(=O)[nH]c6cc(Cl)ccc65)CC4)cc3)nc12	none (no result: PfM18AAP inh, Rce1 inh)
O=C(COc1ccccc1)N1CCN(CC2CC3C=CC2C3)CC1 (stereo unspecified)	PLCg1 inh 16.0 | PLCg1 ctr inactive | PLCb3 confirm inactive
O=c1[nH]c2ccccc2c(=O)n1-c1ccc(Cl)cc1Cl	PLC-beta3 inh 11 | PLCg1 ctr inactive | PLCb3 confirm 14
Cc1cc(NC(=O)CCl)nn1C	PLCg1 inh 13.5 | PLCg1 ctr inactive | PLCb3 confirm inactive
Cc1ccc(OCC(=O)N2CCN(CC3CC4C=CC3C4)CC2)cc1 (stereo unspecified)	none
CCN1CCN(Cc2ccc(OC(F)(F)F)cc2)CC1	none
CN(C)CC1CSCCC1(O)c1ccc(Cl)cc1 (stereo unspecified)	none
O=C(NCCN1CCC2(CC1)C(=O)NCN2c1ccccc1)c1ccccc1C(F)(F)F	none (no result: PfM18AAP inh, Rce1 inh)
COc1cc(C(c2c(C)[nH]n(-c3ccccc3)c2=O)c2c(C)[nH]n(-c3ccccc3)c2=O)cc(OC)c1OC	PLCg1 inh 22 | PLCg1 ctr inactive | PLCb3 confirm inactive
CC12CC[C@H]3[C@@H](CCC4(O)C[C@H](O)CCC34/C=N/NC(=O)c3ccccc3O)C1(O)CCC2C1=CC(=O)OC1 (stereo partly specified)	none
O=C1NCN(c2ccccc2)C12CCN(C(CCc1ccccc1)c1nnnn1C1CCCC1)CC2 (stereo unspecified)	PLCg1 inh 11.1 (no result: PfM18AAP inh, Rce1 inh) | PLCg1 ctr inactive | PLCb3 confirm inactive
